These results are taken from PubChem BioAssay (EPA / NIEHS).

The target in test [1] is human Dual Specificity Protein Phosphatase 3 (DUSP3), DUSP3 (gene 1845) (UniProt P51452). The test can be described thus: NVS_ENZ_hDUSP3: NovaScreen (NVS) Enzymatic Assay for human Dual Specificity Protein Phosphatase 3 (DUSP3) (AID 2283152). In a few lines: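 Cell-free fluorescence-intensity enzyme activity assay with recombinant protein and substrate; loss of signal fitted relative to DMSO baseline. Primary screen in duplicate at 25 uM, actives then run in concentration series; measured 0 h after dosing.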
Sequence of human Dual Specificity Protein Phosphatase 3 (DUSP3), DUSP3 (gene 1845) (P51452 whole entry, looked up): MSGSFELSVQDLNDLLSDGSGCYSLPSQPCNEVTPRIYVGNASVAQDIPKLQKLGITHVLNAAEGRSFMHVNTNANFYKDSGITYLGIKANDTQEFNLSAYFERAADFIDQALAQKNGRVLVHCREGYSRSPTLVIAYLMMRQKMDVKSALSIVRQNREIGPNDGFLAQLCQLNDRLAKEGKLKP

The target of test [2] is human Elastase, ELANE (gene 1991) (UniProt P08246). Description: NVS_ENZ_hElastase: NovaScreen (NVS) Enzymatic Assay for human Elastase (AID 2283153). The procedure, abridged: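 Concentration-response to 50 uM max, run singly for chemicals passing a threshold (e.g., 30% inhibition) in a duplicate 25 uM single-point screen. Neutrophil-derived human elastase, absorbance read-out of enzyme activity at 1.5 h; DMSO baseline.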
Sequence of human Elastase, ELANE (gene 1991) (P08246 whole entry, looked up): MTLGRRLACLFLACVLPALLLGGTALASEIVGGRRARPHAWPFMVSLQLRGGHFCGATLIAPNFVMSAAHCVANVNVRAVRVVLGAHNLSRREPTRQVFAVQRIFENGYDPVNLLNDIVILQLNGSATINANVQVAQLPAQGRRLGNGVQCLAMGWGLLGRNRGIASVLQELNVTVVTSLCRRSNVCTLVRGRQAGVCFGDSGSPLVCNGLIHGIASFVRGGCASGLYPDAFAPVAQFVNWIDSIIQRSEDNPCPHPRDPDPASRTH

Test [3] deals with human Esterase Plasma (ES), BCHE (gene 590) (UniProt P06276). The test can be described thus: NVS_ENZ_hES: NovaScreen (NVS) Enzymatic Assay for human Esterase Plasma (ES) (AID 2283157). In a few lines: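 Primary single-concentration screen at 25 uM in duplicate, then concentration-response to a 50 uM top dose. Human plasma esterase activity detected colorimetrically after 0.25 h incubation, with DMSO as baseline.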
Sequence of human Esterase Plasma (ES), BCHE (gene 590) (P06276 whole entry, looked up): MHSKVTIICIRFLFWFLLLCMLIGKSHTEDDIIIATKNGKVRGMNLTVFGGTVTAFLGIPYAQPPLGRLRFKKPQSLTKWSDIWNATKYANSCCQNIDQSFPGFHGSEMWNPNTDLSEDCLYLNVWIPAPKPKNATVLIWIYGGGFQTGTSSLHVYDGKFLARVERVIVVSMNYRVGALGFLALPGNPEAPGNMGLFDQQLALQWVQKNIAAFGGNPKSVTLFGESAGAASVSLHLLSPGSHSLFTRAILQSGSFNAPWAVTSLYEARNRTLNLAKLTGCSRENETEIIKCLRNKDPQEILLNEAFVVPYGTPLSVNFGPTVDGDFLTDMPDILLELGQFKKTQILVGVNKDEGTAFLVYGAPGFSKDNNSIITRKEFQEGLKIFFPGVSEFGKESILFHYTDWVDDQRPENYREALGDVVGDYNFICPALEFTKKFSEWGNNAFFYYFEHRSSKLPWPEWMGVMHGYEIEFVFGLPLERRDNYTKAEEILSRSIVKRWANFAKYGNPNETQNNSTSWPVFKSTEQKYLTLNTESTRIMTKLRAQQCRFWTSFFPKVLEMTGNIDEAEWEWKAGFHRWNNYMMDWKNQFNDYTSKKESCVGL

The target of test [4] is Histone deacetylase 3 (Homo sapiens) (UniProt O15379). Description: NVS_ENZ_hHDAC3: NovaScreen (NVS) Enzymatic Assay for human Histone Deacetylase 3 (HDAC3) (AID 2283163). In a few lines: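 Cell-free enzyme format: loss of fluorescent product after mobility-shift separation, 1 h incubation, recombinant human HDAC3. Single 25 uM duplicate screen first, then concentration series to a 50 uM top for hits; DMSO as baseline.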
Sequence of Histone deacetylase 3 (Homo sapiens) (O15379 whole entry, looked up): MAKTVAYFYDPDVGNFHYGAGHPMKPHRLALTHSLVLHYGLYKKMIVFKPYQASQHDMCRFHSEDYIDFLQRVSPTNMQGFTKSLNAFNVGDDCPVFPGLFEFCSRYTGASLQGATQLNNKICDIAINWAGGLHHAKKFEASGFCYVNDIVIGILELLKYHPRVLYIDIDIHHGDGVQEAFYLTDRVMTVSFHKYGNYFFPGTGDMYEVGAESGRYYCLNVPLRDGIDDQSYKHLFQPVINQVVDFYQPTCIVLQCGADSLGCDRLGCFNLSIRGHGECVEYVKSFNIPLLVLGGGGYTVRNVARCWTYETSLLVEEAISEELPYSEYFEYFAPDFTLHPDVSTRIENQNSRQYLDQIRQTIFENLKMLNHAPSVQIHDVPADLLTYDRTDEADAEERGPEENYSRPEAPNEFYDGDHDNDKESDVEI

The target of test [5] is human Ephrin type-A Receptor 2 (EphA2), EPHA2 (gene 1969) (UniProt P29317). The test can be described thus: NVS_ENZ_hEphA2: NovaScreen (NVS) Enzymatic Assay for human Ephrin type-A Receptor 2 (EphA2) (AID 2283155). The procedure: (§1) NVS_ENZ_hEphA2 is a biochemical, single-readout assay that uses extracted gene-proteins in a cell-free assay. Measurements were taken 1 hour after chemical dosing in a 384-well plate.NVS_ENZ_hEphA2 is one of one assay component(s) measured or calculated from the NVS_ENZ_hEphA2 assay. It is designed to make measurements of enzyme activity, a form of enzyme reporter, as detected with fluorescence intensity signals by Fluorescence and electrophoretic mobility shift technology.Data from the assay component NVS_ENZ_hEphA2 was analyzed into 1 assay endpoint. This assay endpoint, NVS_ENZ_hEphA2, was analyzed in the positive analysis fitting direction relative to DMSO as the negative control and baseline of activity. Using a type of enzyme reporter, loss-of-signal activity can be used to understand changes in the enzymatic activity as they relate to the gene EPHA2. Furthermore, this assay endpoint can be referred to as a primary readout, because this assay has produced multiple assay endpoints where this one serves a enzymatic activity function. To generalize the intended target to other relatable targets, this assay endpoint is annotated to the kinase intended target family, where the subfamily is receptor tyrosine kinase.
(§2) Binding assays used specific radioligands (tritiated, iodinated) with non-radioactive competitive displacement ligands in agonist or antagonist protocols (as indicated) and various reference compounds and inhibitors to titrate specific binding to receptors and transporters. Most enzyme assays (CYPs, kinases, phosphatases, proteases, HDACs) used recombinant protein and specific substrates (fluorescence mostly, some colorimetric and radioactive) and inhibitors, followed by a biochemical separation of substrate and product. All assays for the biochemical HTS were initially run in duplicate at a single concentration (10 uM for CYP450 assays and 25 uM for all others). Assay-chemical combinations meeting a pre-defined threshold (e.g., 30% inhibition and other criteria defined below) were then run in singleton concentration-response format with maximum concentration of 20 uM for CYPs and 50 uM for all others. Each assay was run with positive and negative controls, and concurrent controls on every plate. The follow-up (secondary) screen tested active chemical-pairs in concentration series, as well as a few additional assays not tested in the primary screen, some selected negative inactives, and several cases re-run in the concentration series for confirmatory purposes.

For test [6], the target named is human Fibroblast Growth Factor Receptor 1 (FGFR1), FGFR1 (gene 2260) (UniProt P11362). The test can be described thus: NVS_ENZ_hFGFR1: NovaScreen (NVS) Enzymatic Assay for human Fibroblast Growth Factor Receptor 1 (FGFR1) (AID 2283159).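 On AC50: hits lower the signal so potencies describe inhibitors of the kinase.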 The procedure, abridged: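 Cell-free recombinant kinase with fluorescent substrate, product separated by electrophoretic mobility shift; read 1 hour after dosing, loss of signal relative to DMSO. Initial screen in duplicate at 25 uM, actives followed in concentration series.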
Sequence of human Fibroblast Growth Factor Receptor 1 (FGFR1), FGFR1 (gene 2260) (P11362 whole entry, looked up): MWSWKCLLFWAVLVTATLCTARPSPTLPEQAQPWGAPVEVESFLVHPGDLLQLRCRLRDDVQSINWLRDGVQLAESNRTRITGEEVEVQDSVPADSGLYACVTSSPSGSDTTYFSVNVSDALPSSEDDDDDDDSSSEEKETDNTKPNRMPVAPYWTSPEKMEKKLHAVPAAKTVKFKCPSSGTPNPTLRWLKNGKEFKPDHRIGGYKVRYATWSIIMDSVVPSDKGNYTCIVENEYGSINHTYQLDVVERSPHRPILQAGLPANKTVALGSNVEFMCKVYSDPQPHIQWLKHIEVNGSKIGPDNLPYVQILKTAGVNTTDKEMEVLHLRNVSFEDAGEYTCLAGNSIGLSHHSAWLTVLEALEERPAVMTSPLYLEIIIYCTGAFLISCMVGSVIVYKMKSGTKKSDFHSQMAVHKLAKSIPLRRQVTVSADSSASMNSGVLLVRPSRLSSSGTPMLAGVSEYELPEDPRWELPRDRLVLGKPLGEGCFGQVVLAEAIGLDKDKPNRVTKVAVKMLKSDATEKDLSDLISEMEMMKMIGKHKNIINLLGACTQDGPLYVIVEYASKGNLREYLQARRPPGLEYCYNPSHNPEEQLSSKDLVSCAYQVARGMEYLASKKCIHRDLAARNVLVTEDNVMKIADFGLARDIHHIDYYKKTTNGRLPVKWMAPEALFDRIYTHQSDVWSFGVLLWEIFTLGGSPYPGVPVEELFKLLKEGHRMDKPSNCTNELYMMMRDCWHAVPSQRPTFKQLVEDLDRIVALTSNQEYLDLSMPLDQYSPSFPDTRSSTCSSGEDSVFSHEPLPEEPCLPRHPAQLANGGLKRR

The target of test [7] is human FYN Proto-Oncogene, Src family Tyrosine Kinase (Fyn), FYN (gene 2534) (UniProt P06241). The test can be described thus: NVS_ENZ_hFyn: NovaScreen (NVS) Enzymatic Assay for human FYN Proto-Oncogene, Src family Tyrosine Kinase (Fyn) (AID 2283161). The protocol: as §1, with “NVS_ENZ_hFyn” for “NVS_ENZ_hEphA2”, “plate.NVS_ENZ_hFyn” for “plate.NVS_ENZ_hEphA2”, “NVS_ENZ_hFyn,” for “NVS_ENZ_hEphA2,”, “FYN.” for “EPHA2.”, “non-receptor” for “receptor”
Sequence of human FYN Proto-Oncogene, Src family Tyrosine Kinase (Fyn), FYN (gene 2534) (P06241 whole entry, looked up): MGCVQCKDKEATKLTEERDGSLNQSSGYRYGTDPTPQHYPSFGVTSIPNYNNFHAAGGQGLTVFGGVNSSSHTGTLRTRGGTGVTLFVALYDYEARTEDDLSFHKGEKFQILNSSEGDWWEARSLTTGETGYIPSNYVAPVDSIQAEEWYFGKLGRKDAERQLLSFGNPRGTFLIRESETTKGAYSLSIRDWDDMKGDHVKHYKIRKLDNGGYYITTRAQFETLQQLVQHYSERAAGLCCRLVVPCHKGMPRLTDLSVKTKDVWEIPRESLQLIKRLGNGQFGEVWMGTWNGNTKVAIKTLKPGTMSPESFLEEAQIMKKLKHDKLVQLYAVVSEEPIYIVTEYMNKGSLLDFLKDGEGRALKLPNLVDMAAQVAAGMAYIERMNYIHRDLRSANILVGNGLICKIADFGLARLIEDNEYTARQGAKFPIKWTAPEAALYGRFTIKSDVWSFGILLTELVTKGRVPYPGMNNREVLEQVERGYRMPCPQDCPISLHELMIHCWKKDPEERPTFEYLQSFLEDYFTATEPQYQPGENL
as §2, with “Assay-chemical combinations meeting a pre-defined threshold (e.g., 30% inhibition and other criteria defined below) were then run in singleton concentration-response format with maximum concentration of 20 uM for CYPs and 50 uM for all others.” left out

The target of test [8] is human Ephrin type-A Receptor 1 (EphA1), EPHA1 (gene 2041) (UniProt P21709). The test can be described thus: NVS_ENZ_hEphA1: NovaScreen (NVS) Enzymatic Assay for human Ephrin type-A Receptor 1 (EphA1) (AID 2283158).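 Further: activity is signal loss versus DMSO meaning EphA1 kinase inhibition.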 In a few lines:
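Chemicals first tested in duplicate at 25 uM against recombinant EphA1 with a fluorescent substrate; those passing threshold went to singleton dose-response topping at 50 uM. Activity read 1 h later as mobility-shift fluorescence, loss of signal relative to DMSO.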

Test [9] deals with human Epidermal Growth Factor Receptor (EGFR), EGFR (gene 1956) (UniProt P00533). The test can be described thus: NVS_ENZ_hEGFR: NovaScreen (NVS) Enzymatic Assay for human Epidermal Growth Factor Receptor (EGFR) (AID 2283151). In a few lines:
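Cell-free kinase assay, fluorescence plus electrophoretic mobility shift separating substrate and product, read 1 hour after dosing; loss of signal vs DMSO. Duplicate screen at 25 uM, then concentration-response to 50 uM.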

The target in test [10] is Protein deacetylase HDAC6 (Homo sapiens) (UniProt Q9UBN7). The test can be described thus: NVS_ENZ_hHDAC6: NovaScreen (NVS) Enzymatic Assay for human Histone Deacetylase 6 (HDAC6) (AID 2283164). The procedure, abridged: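 Concentration-response runs up to 50 uM followed a duplicate 25 uM single-point screen. Deacetylase activity of recombinant human HDAC6 read by fluorescence after 1 h, with mobility-shift separation of substrate and product; DMSO as baseline.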

Molecules are shown by their SMILES. Records with an inconclusive call do not appear. The source made the active and inactive calls. How the source made its calls: active means hit-call score of the fitted dose curve at least 0.9, where 1 is the maximum; inconclusive means response in the unintended direction; inactive means score below 0.9.

Sequence of human Epidermal Growth Factor Receptor (EGFR), EGFR (gene 1956) (P00533 whole entry, looked up): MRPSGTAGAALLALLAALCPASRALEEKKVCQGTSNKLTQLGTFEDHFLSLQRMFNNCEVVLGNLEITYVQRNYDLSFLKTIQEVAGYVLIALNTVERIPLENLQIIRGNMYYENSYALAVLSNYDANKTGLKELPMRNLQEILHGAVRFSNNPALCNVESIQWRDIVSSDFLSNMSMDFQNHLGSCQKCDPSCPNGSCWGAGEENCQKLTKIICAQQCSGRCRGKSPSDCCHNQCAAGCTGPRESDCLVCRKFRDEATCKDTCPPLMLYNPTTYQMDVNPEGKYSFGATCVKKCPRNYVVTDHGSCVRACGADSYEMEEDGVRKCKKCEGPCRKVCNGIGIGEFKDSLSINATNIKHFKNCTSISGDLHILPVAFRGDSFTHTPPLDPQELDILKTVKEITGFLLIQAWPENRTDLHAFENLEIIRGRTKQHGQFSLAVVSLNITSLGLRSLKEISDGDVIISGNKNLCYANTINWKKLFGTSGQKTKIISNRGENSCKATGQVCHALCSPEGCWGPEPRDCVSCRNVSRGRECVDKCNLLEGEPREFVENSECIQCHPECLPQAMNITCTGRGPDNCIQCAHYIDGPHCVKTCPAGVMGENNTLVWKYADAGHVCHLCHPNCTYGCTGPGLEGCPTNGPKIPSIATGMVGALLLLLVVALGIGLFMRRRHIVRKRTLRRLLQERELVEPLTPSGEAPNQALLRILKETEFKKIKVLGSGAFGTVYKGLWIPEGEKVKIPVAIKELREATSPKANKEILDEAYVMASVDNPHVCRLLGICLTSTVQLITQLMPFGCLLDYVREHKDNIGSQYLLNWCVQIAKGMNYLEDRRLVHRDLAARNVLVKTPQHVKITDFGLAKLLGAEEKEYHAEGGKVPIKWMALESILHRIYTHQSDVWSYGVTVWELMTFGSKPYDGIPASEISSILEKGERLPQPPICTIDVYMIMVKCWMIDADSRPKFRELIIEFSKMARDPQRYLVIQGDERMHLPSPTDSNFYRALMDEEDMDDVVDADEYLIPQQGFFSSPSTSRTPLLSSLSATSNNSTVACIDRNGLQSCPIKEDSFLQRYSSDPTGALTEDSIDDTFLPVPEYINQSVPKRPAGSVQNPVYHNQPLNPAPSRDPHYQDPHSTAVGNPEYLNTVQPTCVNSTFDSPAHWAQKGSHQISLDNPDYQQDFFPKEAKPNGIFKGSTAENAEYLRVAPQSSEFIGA
Sequence of human Ephrin type-A Receptor 1 (EphA1), EPHA1 (gene 2041) (P21709 whole entry, looked up): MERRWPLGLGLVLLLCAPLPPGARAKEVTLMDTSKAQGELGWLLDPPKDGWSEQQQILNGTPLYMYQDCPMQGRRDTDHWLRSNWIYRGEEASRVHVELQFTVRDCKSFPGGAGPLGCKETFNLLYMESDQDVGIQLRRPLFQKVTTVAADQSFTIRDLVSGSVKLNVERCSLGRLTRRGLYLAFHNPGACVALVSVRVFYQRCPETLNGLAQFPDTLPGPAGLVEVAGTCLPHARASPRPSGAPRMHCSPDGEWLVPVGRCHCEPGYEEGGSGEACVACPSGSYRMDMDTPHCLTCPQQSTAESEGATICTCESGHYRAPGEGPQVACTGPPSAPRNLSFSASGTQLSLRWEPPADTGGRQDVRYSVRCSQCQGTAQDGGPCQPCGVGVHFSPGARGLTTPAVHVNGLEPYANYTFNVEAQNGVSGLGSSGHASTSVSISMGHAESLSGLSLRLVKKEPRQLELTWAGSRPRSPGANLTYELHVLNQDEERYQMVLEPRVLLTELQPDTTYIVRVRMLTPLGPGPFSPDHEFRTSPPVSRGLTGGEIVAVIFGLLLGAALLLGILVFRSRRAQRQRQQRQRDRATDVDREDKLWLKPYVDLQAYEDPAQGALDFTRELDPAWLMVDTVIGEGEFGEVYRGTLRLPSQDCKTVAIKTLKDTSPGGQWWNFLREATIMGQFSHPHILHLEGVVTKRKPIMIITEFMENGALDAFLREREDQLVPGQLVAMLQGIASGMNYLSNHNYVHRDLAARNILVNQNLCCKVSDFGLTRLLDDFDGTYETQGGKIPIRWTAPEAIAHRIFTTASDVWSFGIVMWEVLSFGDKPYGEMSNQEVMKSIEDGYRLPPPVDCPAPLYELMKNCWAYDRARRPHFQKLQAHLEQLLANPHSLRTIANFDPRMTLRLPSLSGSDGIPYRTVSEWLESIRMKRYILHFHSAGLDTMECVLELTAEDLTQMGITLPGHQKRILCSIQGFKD

For `Nc1ccc(Cl)cc1N`, the half-maximal activity concentration (AC50) in [1] was 6.31 µM (active). In addition, the call in [2], in [3] and in test [4] was inactive.
Consider `Oc1ccccc1Cl`, for which the result in test [5] and in [6] was inactive.
On to `Cc1cccc(N)c1N`, for which the values for the AC50 in test [1] and in test [3] were 25 µM (active) and 23.1 µM (active), respectively.
For `Oc1ccc2ccc3cccc4ccc1c2c34`, the figures for the half-maximal activity concentration (AC50) in test [2] and in [6] were 4.52 µM (active) and 14.9 µM (active), respectively.
`CN(C)C(=O)Nc1ccc(Cl)cc1`: the compound was called inactive in [5] and in test [3].
As to `O=[N+]([O-])c1ccc(Oc2ccc(Cl)cc2Cl)cc1`, the compound was called inactive in test [2].
Turning to `CNC(=O)Oc1cccc2c1OC(C)(C)C2`, in [3], the AC50 was 27.3 µM (active). In addition, in [7], the compound was called inactive.
For the compound `CCCCCCCCCCCCCN1CC(C)OC(C)C1` (stereo not drawn), the call in [2], in [5], in test [3] and in [7] was inactive.
Take `O=C(N[C@H](c1ccccc1)[C@@H]1CN2CCC1CC2)c1c(Cl)ccc(C(F)(F)F)c1Cl`: the AC50 in test [3] is 19.8 µM (active).
Turning to `COc1cc(C=O)cc2c1[C@H](COC(N)=O)[C@]1(OC(C)=O)ON2C[C@H]2[C@@H]1N2C(C)=O`, the half-maximal activity concentration (AC50) in test [2] was 5.75 µM (active). Moreover, in [8], the result was inactive.
Regarding `Cc1ccc(N=C=O)cc1N=C=O`, the values for the AC50 in [1] and in [2] were 12.6 µM (active) and 8.38 µM (active), respectively.
As for `CCCCCCCCOC(=O)c1ccc(C(=O)OCCCCCCCC)c(C(=O)OCCCCCCCC)c1`, in test [2], the AC50 was 37.9 µM (active). Moreover, the call in test [5] was inactive.
Consider `COP(=S)(OC)SCN1C(=O)c2ccccc2C1=O`, for which, in test [1], the outcome was inactive.
With `c1ccc2c(c1)-c1cccc3cccc-2c13`, in test [7], the result was inactive.
As to `CCOC(=O)[C@]1(c2ccccc2)Oc2ccccc2[C@@H]1N`, the concentration at half-maximal activity (AC50) in test [3] is 16.7 µM (active).
As for `CCC[CH2][Sn]([Cl])([CH2]CCC)[CH2]CCC`, in test [1], the concentration at half-maximal activity (AC50) is 6.34 µM (active). Besides, the compound was classed as inactive in [7].
Consider `O=C(Oc1ccc(Br)cc1)N1CCN2CCC1CC2`, for which the outcome in [6] was inactive.
On to `CCCCCOC(=O)c1ccccc1C(=O)OCCCCC`, for which, in test [2], the result was inactive.
For the compound `CCN(CC)N=O`, the compound was classed as inactive in [9], in [5], in [6], in test [7] and in test [10].
For `O=[N+]([O-])C(Br)(CO)CO`, the AC50 in test [3] was 32.1 µM (active).
For the compound `CCCCC(CC)COC(=O)c1ccc(C(=O)OCC(CC)CCCC)c(C(=O)OCC(CC)CCCC)c1` (stereo not drawn), the result in [9], in test [8] and in [6] was inactive.
Consider `O=C(Nc1ccccc1)c1ccccc1I`, for which, in test [3], the compound was called inactive.
With `CN(C)[C@@H]1C(=O)C(C(N)=O)=C(O)[C@@]2(O)C(=O)C3=C(O)c4c(O)cccc4[C@@](C)(O)[C@H]3C[C@@H]12`, the AC50 is 7.39 µM (active) in test [1] and 18.5 µM (active) in test [2]. Further, the call in [3] was inactive.
Regarding `CCNS(=O)(=O)C(F)(F)C(F)(F)C(F)(F)C(F)(F)C(F)(F)C(F)(F)C(F)(F)C(F)(F)F`, the compound was classed as inactive in [9], in test [1], in [5], in test [8], in test [6] and in [4].
Turning to `C=CCc1ccc2c(c1)OCO2`, in test [6], the outcome was inactive.
As to `c1ccc(NNc2ccccc2)cc1`, the half-maximal activity concentration (AC50) in test [3] is 31.6 µM (active). Besides, the compound was classed as inactive in test [10].
In the case of `CC(C)(C)C(O)(CCc1ccc(Cl)cc1)Cn1cncn1` (stereo not drawn), the compound was classed as inactive in test [9]. The AC50 in test [3] was 22.7 µM (active).
For the compound `CC(C)(O)c1cnn2c(-c3ccc(F)c(-c4c(F)cccc4C#N)c3)cnc2n1`, the AC50 in test [1] is 40.8 µM (active).
With `CCOc1cccc(C2(N3CCN(c4ccccc4)CC3)CCC(C)CC2)c1` (stereo not drawn), the result in test [3] was inactive.
As for `CCCCCCCCn1sccc1=O`, in test [1], the concentration at half-maximal activity (AC50) was 26 µM (active). For the same compound, in test [8], the compound was classed as inactive.
For `[Cl-].[Cl-].[Hg+2]`, the concentration at half-maximal activity (AC50) in test [3] is 20.9 µM (active).
With `Cn1cc(-c2ccccc2)c(=O)c(-c2cccc(C(F)(F)F)c2)c1`, the compound was called inactive in test [4].
Regarding `OCCCBr`, in test [8], the compound was classed as inactive.
As to `ClCCOCCCl`, the compound was called inactive in [9] and in test [6].
Regarding `C1=Cc2cccc3cccc1c23`, the call in [1] and in [3] was inactive.

A word on the AC50: it is the concentration giving half of the maximal activity seen.
